According to PubChem BioAssay (NCATS):
Values joined by “and” are separate entries in the source; they are usually repeats but may differ in a detail not shown here. Identical values can stand only once. Results filed as inconclusive are left out. Active and inactive are the calls of the source. Unless noted, calls follow the shape of the dose curve; as a rule, active = well fitted curve in the direction sought with a large enough effect; inconclusive = small, poorly fitted or top-dose-only effect, or another doubt; inactive = no such curve, though single readings can be large; an effect the other way counts as inactive or inconclusive.

Assays:
[1] = Cell Viability - MRC5 (AID 434; calls by dose curve;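 also: potency is read from the fitted curve at half-maximal effect; potency reflects cytotoxicity seen as loss of intracellular ATP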); conditions: MRC5 lung fibroblast viability, qHTS
In short: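 MRC5 normal human lung fibroblasts, 1500 cells/well, exposed to compound for 40 hr at 37 C. Cellular ATP was read by CellTiter-Glo luminescence; data normalized to DMSO and 100 uM tamoxifen, with AC50 from Hill fits.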

[2] = Cellular Toxicity (caspase-3) HepG2 (AID 654); conditions: HepG2 caspase-3 activation, luminescence; series mostly up to 92.2 µM;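 also: cells exposed to compound for 16 hours before reading; 0% = DMSO alone and 100% = caspase signal from 100 µM tamoxifen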
In short: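 HepG2 cells (1500/well) in complete medium were treated with compounds for 16 hr at 37 °C. Caspase-3/7 activity was then read as luminescence from peptide-aminoluciferin cleavage. AC50 came from Hill fits, normalized to DMSO and 100 uM tamoxifen.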

[3] = Cellular Toxicity (caspase-3) HUV-EC-C (AID 656); conditions: HUV-EC-C cells, caspase-3 activation (apoptosis); series mostly up to 92.2 µM
In short: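 HUV-EC-C endothelial cells, 1000/well, were pre-incubated 5 hr at 37°C, then exposed to compounds for 16 hr at 37°C. Caspase-Glo 3/7 luminescence was read after 20 min at room temperature. AC50 came from Hill fits, normalized to DMSO and 100 uM tamoxifen.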

[4] = Cellular Toxicity (caspase-3) SHSY5Y (AID 657); conditions: SH-SY5Y caspase-3 activation; series mostly up to 91.7 µM
In short: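 SH-SY5Y human neuroblastoma cells (1500/well) were treated with compounds for 16 h at 37 °C, then Caspase-Glo 3/7 luminescence was read after 1 h at room temperature. Data normalized to DMSO and 10 uM staurosporine; AC50 from Hill fits.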

[5] = Cellular Toxicity (caspase-3) MRC-5 (AID 659); conditions: MRC-5 cells, luminescence, normalized: DMSO 0%, 10 µM staurosporine 100%; series mostly up to 91.7 µM
In short: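 MRC-5 human normal lung fibroblasts, 1500 cells/well, treated 16 h at 37 °C in complete medium. Caspase 3/7 measured by Caspase-Glo luminescence after 1 h at room temperature. Normalized to DMSO and 10 uM staurosporine; AC50 from Hill fit.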

[6] = Cellular Toxicity (caspase-3) Mesangial (AID 660); conditions: mesangial cells, normalized: DMSO 0%, 100 µM tamoxifen 100%; series mostly up to 91.7 µM
In short: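 Human renal glomerular mesangial cells (1000/well) were treated with compounds for 16 h at 37 °C in complete medium, then caspase 3/7 activity was read by Caspase-Glo luminescence. Data were normalized to DMSO and 100 uM tamoxifen; AC50 from Hill fits.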

[7] = Cellular Toxicity (caspase-3) SK-N-SH (AID 661); conditions: SK-N-SH caspase-3 activation, qHTS, DMSO as zero, staurosporine as full; series mostly up to 91.7 µM
In short: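 SK-N-SH human neuroblastoma cells (1500/well) were treated with compounds for 16 hr at 37 °C in complete medium; caspase 3/7 activity was read by Caspase-Glo luminescence. AC50 came from Hill fits of data normalized to DMSO and 10 uM staurosporine.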

[8] = Cellular Toxicity (caspase-3) H-4-II-E (AID 663); conditions: H-4-II-E rat hepatoma; Potency: caspase-3 activation; series mostly up to 92.2 µM;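 also: cells exposed to compound for 16 hr before readout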
In short: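 Rat hepatoma H-4-II-E cells (1500/well) plated 5 hr, then exposed to compound titrations for 16 hr at 37 °C. Caspase-Glo 3/7 luminescence read after 20 min at RT; data normalized to DMSO and 100 uM tamoxifen, AC50 from Hill fits.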

[9] = Cellular Toxicity (caspase-3) N2a (AID 665); conditions: N2a cells, luminescence, normalized: DMSO 0%, 10 µM staurosporine 100%; series mostly up to 92.2 µM;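 also: compound exposure lasted 16 h at 37 °C before readout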
In short: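 Mouse N2a neuroblastoma cells (1500/well) were treated with compounds for 16 h at 37 °C, then caspase-3/7 activity was read by Caspase-Glo luminescence after 1 h at room temperature. Data were normalized to DMSO and 10 uM staurosporine; AC50 from Hill fits.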

[10] = Cellular Toxicity (caspase-3) NIH 3T3 (AID 666); conditions: NIH 3T3 caspase-3 activation, apoptosis/toxicity, 0% DMSO, 100% is 100 µM tamoxifen; series mostly up to 92.2 µM;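 also: caspase signal read after 16 h compound exposure; 0% = DMSO basal and 100% = 100 µM tamoxifen stimulation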
In short: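 Mouse NIH 3T3 fibroblasts (1000 cells/well) were treated with compound for 16 hr at 37°C in complete medium; caspase-3/7 activity was read by Caspase-Glo luminescence. Normalized to DMSO and 100 uM tamoxifen; AC50 from Hill fits.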

[11] = Cellular Toxicity (caspase-3) Renal Proximal Tubule (AID 667); conditions: renal proximal tubule cells, primary cells freshly taken from rat; Potency: caspase-3 activation; series mostly up to 91.7 µM;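 also: cells exposed to compound for 16 hours at 37 °C before detection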
In short: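 Primary rat proximal tubule cells, 1000/well, 5 h plating at 37 °C, then compound 16 h at 37 °C. Caspase-Glo 3/7 reagent, 1 h RT, luminescence. Normalized to DMSO (basal) and 10 uM staurosporine (100%); Hill-fit AC50.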

[12] = MultiTox-Fluor Cytotoxicity Assay - LYMP1-001 - Dead Cells (AID 946); conditions: LYMP1-001 lymphoblastoid cells, dead-cell protease fluorescence; series mostly up to 92.2 µM;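 also: 0% = DMSO and 100% = tetraoctylammonium bromide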
In short: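 AC50 from Hill fit of concentration-response; data normalized to DMSO (basal) and 15 uM tetraoctylammonium bromide (100%). LYMP1-001 lymphoblastoid cells, 2500/well, 16 hr compound at 37 C; dead-cell protease fluorescence, Ex/Em 485/520.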

[13] = Cell Viability - LYMP1-002 - Assay at 16 hr (AID 948); conditions: LYMP1-002 lymphoblastoid cell viability; series mostly up to 92.2 µM;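 also: 0% = DMSO alone and full effect = 92 µM tetraoctylammonium bromide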
In short: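 Human lymphoblastoid cells (LYMP1-002), 2500/well, were preincubated 5 hr at 37 C, then exposed to compounds for 16 hr at 37 C in complete medium. Cellular ATP was read by CellTiter-Glo luminescence after 30 min at room temperature; AC50 from Hill fits.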

[14] = MultiTox-Fluor Cytotoxicity Assay - LYMP1-002 - Live Cells (AID 955); conditions: LYMP1-002 lymphoblastoid live-cell protease fluorescence viability; series mostly up to 46.1 µM; also: % is scaled to controls: 0 for no effect and ±100 for the full control effect
In short: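 Human lymphoblastoid LYMP1-002 cells, 2500/well in complete medium, rested 5 hr at 37 C, then exposed to compounds for 16 hr at 37 C. Live-cell protease cleavage of GF-AFC read by fluorescence (Ex/Em 405/510) after 60 min at room temperature; AC50 from Hill fits.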

[15] = MultiTox-Fluor Cytotoxicity Assay - LYMP1-003 - Live Cells (AID 962); conditions: LYMP1-003 lymphoblastoid cells, MultiTox-Fluor live-cell protease fluorescence; series mostly up to 92.2 µM;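 also: 0% = DMSO only and full loss = 92 µM tetraoctylammonium bromide; cytotoxic hits lower the live-cell protease signal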
In short: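 LYMP1-003 human lymphoblastoid cells (2500/well) in complete medium were preincubated 5 hr at 37 C, then exposed to compounds for 16 hr at 37 C. Live-cell protease cleavage of GF-AFC read by fluorescence (Ex/Em 405/510); AC50 from Hill fits.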

[16] = Cell Viability - LYMP1-003 - Assay at 24 hr (AID 963); conditions: LYMP1-003 lymphoblastoid cell viability; series mostly up to 92.2 µM;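 also: plate controls were DMSO only for no effect and tetraoctylammonium bromide positive control for full effect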
In short: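 Human lymphoblastoid LYMP1-003 cells (2500/well) were rested 5 hr at 37 C, then exposed to compounds in complete medium for 24 hr at 37 C. Cellular ATP was quantified by CellTiter-Glo luminescence, and AC50 values came from Hill fits of concentration-response data.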

[17] = Cell Viability - LYMP1-002 - Assay at 24 hr (AID 993); conditions: LYMP1-002 lymphoblastoid cells viability; series mostly up to 92.2 µM; also: % is scaled to controls: 0 for no effect and ±100 for the full control effect
In short: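 Human lymphoblastoid LYMP1-002 cells, 2500/well in complete medium, were treated with compounds for 24 h at 37 C; intracellular ATP was read by CellTiter-Glo luminescence. AC50 values came from Hill-equation fits of qHTS concentration-response data.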

[18] = qHTS Assay for Identification of Small Molecule Inducers of Hypoxia Response (AID 2120; active = well fitted curve in the direction sought with a large enough effect in the signal ratio, with a control signal flat, not every such curve was filed as active; the % refers to the signal ratio; also: 0% is about no effect); conditions: hypoxia response reporter cells, beta-lactamase ratio readout; series mostly up to 104 µM
In short: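 HRE-beta-lactamase reporter in CellSensor HRE-bla ME-180 cells, 2500 cells/well in Opti-MEM with 0.5% dialyzed FBS; compounds tested as titration series, 17 h at 37 degrees C. CCF4 substrate 2.5 h at room temperature; AC50 from 460/530 nm ratio.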

[19] = target: Peroxisome proliferator-activated receptor alpha (Homo sapiens) (UniProt Q07869); test: qHTS assay for small molecule agonists of the peroxisome proliferator-activated receptor alpha (PPARalpha) signaling pathway (AID 651778); conditions: PathHunter PPARalpha complementation, chemiluminescence, 6 h; max response: hits give high values; also: % of control where 0% means no effect
In short: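 Enzyme-fragment complementation assay in which ligand-bound PPARalpha translocates and forms an active enzyme that generates chemiluminescence. Cells were plated overnight, exposed to compound for 6 hr at 37 C, and then given detection reagent for 60 min at room temperature.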

[20] = qHTS assay for small molecule agonists of the antioxidant response element (ARE) signaling pathway measured by Nrf2-dependant transcriptional activity - cell viability counter screen (AID 720653; active = well fitted curve in the direction sought with a large enough effect in the repeat runs; an effect the other way counts as inactive or inconclusive; also: % is scaled to controls: 0 for no effect and ±100 for the full control effect); conditions: ARE-bla HepG2 viability, CellTiter-Glo ATP luminescence, 16 h; max response: hits give low values
In short: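 ARE-bla HepG2 cells treated with compounds for 16 h at 37C; this counter screen measures viability as intracellular ATP by CellTiter-Glo luminescence after 30 min at room temperature.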

Sequence of Peroxisome proliferator-activated receptor alpha (Homo sapiens) (Q07869 whole entry, looked up, the tested form may be a part): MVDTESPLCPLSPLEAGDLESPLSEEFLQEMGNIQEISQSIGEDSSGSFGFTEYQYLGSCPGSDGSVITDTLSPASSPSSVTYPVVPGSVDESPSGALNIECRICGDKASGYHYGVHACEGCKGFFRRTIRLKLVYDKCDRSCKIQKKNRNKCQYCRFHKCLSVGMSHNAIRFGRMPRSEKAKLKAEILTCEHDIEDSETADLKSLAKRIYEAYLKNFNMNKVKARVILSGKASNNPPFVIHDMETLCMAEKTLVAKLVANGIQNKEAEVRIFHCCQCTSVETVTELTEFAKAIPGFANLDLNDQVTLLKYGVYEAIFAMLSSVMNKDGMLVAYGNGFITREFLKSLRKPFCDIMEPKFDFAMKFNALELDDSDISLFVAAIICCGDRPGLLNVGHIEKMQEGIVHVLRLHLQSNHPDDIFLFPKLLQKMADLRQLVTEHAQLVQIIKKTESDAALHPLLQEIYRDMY

O=[N+]([O-])c1ccccc1Nc1ccccc1
inactive: Potency [1] > 92 µM | Potency [2] | Potency [3] | Potency [4] | outcome [5] | outcome [6] | outcome [7] | Potency [8] | outcome [9] | outcome [10] | Potency [11] | Potency [12] | Potency [13] | outcome [14] | Potency [15] | Potency [16] | Potency [17] | Potency [18] | max response [19] -0.358% | max response [20] -2.68%

Cc1cc(=O)oc2cc(O)cc(O)c12
inactive: Potency [1] > 92 µM | Potency [2] | Potency [3] | Potency [4] | outcome [5] | outcome [6] | outcome [7] | Potency [8] | outcome [9] | outcome [10] | Potency [11] | Potency [12] | Potency [13] | outcome [14] | Potency [15] | Potency [16] | Potency [17] | Potency [18] | max response [19] 0.255% | max response [20] 0.736%

c1ccc2ncccc2c1
inactive: Potency [1] > 92 µM | Potency [2] | Potency [3] | Potency [4] | outcome [5] | outcome [6] | outcome [7] | Potency [8] | outcome [9] | outcome [10] | Potency [11] | Potency [12] | Potency [13] | outcome [14] | Potency [15] | Potency [16] | Potency [17] | Potency [18] | max response [19] -2.05% | max response [20] 0.928%

COc1ccc([N+](=O)[O-])cc1N
inactive: Potency [1] > 92 µM | Potency [2] | Potency [3] | Potency [4] | outcome [5] | outcome [6] | outcome [7] | Potency [8] | outcome [9] | outcome [10] | Potency [11] | Potency [12] | Potency [13] | outcome [14] | Potency [15] | Potency [16] | Potency [17] | Potency [18] | max response [19] -6.59% and -0.402% | max response [20] -6.61% and -1.85%

COc1ccc(C(=O)Nc2ccccc2)cc1[N+](=O)[O-]
inactive: Potency [1] > 92 µM | Potency [2] | Potency [3] | Potency [4] | outcome [5] | outcome [6] | outcome [7] | Potency [8] | outcome [9] | outcome [10] | Potency [11] | Potency [12] | Potency [13] | outcome [14] | Potency [15] | Potency [16] | Potency [17] | Potency [18] | max response [19] -0.106% | max response [20] 0.739%

OC1CCCCC1
inactive: Potency [1] > 92 µM | Potency [2] | Potency [3] | Potency [4] | outcome [5] | outcome [6] | outcome [7] | Potency [8] | outcome [9] | outcome [10] | Potency [11] | Potency [12] | Potency [13] | outcome [14] | Potency [15] | Potency [16] | Potency [17] | Potency [18] | max response [19] -5.19% | max response [20] 16.5%
